According to the supplement of paper PMC10849652:
The full data set covers some 7,900 targets. This sample favours those with a hit. About 0.6% of all pairs of compound and target were hits. Values without a mark were called inactive.

What was measured:
Assay in all cases: log2 fold change, soluble protein after heating vs DMSO (PISA); higher = thermal stabilisation; K562 cells, 10 uM, 30 min; active = over 0.2 and 3.5 SD of the protein, either way, in both replicates (recomputed)
[1] = compound: CC[C@@H]1C(=O)N(C)c2cnc(Nc3ccc(C(=O)NC4CCN(C)CC4)cc3OC)nc2N1C1CCCC1
In short: (§1)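 K562 cells at 2×10^6 cells/mL were exposed to 10 μM compound for 30 min, then aliquots were heated for 3 min across 48°C-58°C, pooled, and extracted in PBS containing 0.5% NP-40 at 4°C. The supernatant after 21,000xg for 90 min was taken as soluble protein and measured by TMTpro 16plex LC-MS/MS with channel sums equalised. Thermal stability is reported relative to control samples, with values from duplicates. Fold changes are given on a log2 scale.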

[2] = compound: CC[C@H](C)N1C=C(C2=C(C=C(C=C21)C3=CN=C(C=C3)N4CCNCC4)C(=O)NCC5=C(C=C(NC5=O)C)C)C
In short: as §1

epoxomicin = compound: CC[C@H](C)[C@@H](C(=O)N[C@@H]([C@@H](C)O)C(=O)N[C@@H](CC(C)C)C(=O)[C@]1(CO1)C)NC(=O)[C@H]([C@@H](C)CC)N(C)C(=O)C [epoxomicin]
In short: as §1

[3] = compound: CCn1c(C(=O)N(C2CC2)C2CC2)cc2c3c(ncn3C)c(Nc3cc(C)n(C)n3)nc21
In short: as §1

[4] = compound: CN(C)CC(=O)Nc1ccc2[nH]c(=O)c3ccccc3c2c1
In short: as §1

rosiglitazone = compound: CN(CCOC1=CC=C(C=C1)C[C@H]2C(=O)NC(=O)S2)C3=CC=CC=N3 (racemic) [rosiglitazone]
In short: as §1

[5] = compound: CN1C2=C(C3=C1C(=O)N(N=C3)CC4=CC(=CC=C4)N)SC(=C2)S(=O)C
In short: as §1

saracatinib = compound: CN1CCN(CCOc2cc(OC3CCOCC3)c3c(Nc4c(Cl)ccc5c4OCO5)ncnc3c2)CC1 [saracatinib]
In short: as §1

sotrastaurin = compound: CN1CCN(c2nc(C3=C(c4c[nH]c5ccccc45)C(=O)NC3=O)c3ccccc3n2)CC1 [sotrastaurin]
In short: as §1

alvocidib = compound: CN1CC[C@H](c2c(O)cc(O)c3c(=O)cc(-c4ccccc4Cl)oc23)[C@H](O)C1 [alvocidib]
In short: as §1

Tubastatin A = compound: CN1CCc2c(c3ccccc3n2Cc2ccc(C(=O)NO)cc2)C1 [Tubastatin A]
In short: as §1

[6] = compound: CNC(=O)C1=CC=CC=C1NC2=NC(=NC=C2Cl)NC3=C(C=C(C=C3)N4CCOCC4)OC
In short: as §1

defactinib = compound: CNC(=O)c1ccc(Nc2ncc(C(F)(F)F)c(NCc3nccnc3N(C)S(C)(=O)=O)n2)cc1 [defactinib]
In short: as §1

rucaparib = compound: CNCc1ccc(-c2[nH]c3cc(F)cc4c3c2CCNC4=O)cc1 [rucaparib]
In short: as §1

[7] = compound: CNc1nc(-c2ccc3c(N)n[nH]c3c2)cc(N2C[C@@H](C(=O)NC3CCCCC3)CC[C@H]2C)n1
In short: as §1

encorafenib = compound: COC(=O)N[C@@H](C)CNc1nccc(-c2cn(C(C)C)nc2-c2cc(Cl)cc(NS(C)(=O)=O)c2F)n1 [encorafenib]
In short: as §1

[8] = compound: COC(=O)[C@H](CCSC)NC(=O)C1=C(C=C(C=C1)NC[C@H](CS)N)C2=CC=CC=C2
In short: as §1

volasertib = compound: CC[C@@H]1C(=O)N(C)c2cnc(Nc3ccc(C(=O)N[C@H]4CC[C@H](N5CCN(CC6CC6)CC5)CC4)cc3OC)nc2N1C(C)C [volasertib]
In short: as §1

[9] = compound: CCn1cc(-c2ccnc3[nH]c(-c4cccc(CN(C)C)c4)cc23)c(-c2ccc(NC(=O)N(C)C)cc2)n1
In short: as §1

[10] = compound: CN1CCC(CNc2ccc3ncc(-c4cccc(OC(F)(F)F)c4)n3n2)CC1
In short: as §1

UniProt O76062, sequence (O76062 whole entry, looked up): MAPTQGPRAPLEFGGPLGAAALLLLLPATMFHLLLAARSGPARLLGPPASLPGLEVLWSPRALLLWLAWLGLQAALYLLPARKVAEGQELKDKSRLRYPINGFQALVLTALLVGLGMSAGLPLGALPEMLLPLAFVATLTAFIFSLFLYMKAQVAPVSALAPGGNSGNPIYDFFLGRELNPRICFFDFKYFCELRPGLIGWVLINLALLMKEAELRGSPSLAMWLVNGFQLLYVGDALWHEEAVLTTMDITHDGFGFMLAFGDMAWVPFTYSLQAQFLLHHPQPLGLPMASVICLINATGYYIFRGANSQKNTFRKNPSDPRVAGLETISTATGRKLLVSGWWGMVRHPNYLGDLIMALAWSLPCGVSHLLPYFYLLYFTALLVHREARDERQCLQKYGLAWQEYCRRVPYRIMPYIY
UniProt Q12824, sequence (Q12824 whole entry, looked up): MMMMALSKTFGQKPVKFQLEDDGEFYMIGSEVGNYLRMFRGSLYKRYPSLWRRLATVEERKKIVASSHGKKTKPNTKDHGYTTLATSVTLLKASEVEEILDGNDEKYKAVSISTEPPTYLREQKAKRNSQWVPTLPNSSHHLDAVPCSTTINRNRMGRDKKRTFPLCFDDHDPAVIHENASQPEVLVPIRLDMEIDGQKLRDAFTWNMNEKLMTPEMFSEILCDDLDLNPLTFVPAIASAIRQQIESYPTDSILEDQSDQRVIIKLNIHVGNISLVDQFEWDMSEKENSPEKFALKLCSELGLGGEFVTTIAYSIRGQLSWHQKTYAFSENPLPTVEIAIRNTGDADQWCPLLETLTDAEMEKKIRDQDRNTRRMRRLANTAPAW
UniProt Q9NY26, sequence (Q9NY26 whole entry, looked up): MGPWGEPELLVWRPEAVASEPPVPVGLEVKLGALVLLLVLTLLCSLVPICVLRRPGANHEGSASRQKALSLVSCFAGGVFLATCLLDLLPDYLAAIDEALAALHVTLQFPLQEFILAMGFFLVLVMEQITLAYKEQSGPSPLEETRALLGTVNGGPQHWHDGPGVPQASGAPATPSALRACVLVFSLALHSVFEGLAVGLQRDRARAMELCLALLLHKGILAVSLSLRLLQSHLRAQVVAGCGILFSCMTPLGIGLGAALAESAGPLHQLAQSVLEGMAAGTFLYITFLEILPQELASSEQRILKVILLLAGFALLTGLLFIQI
UniProt Q5JUR7, sequence (Q5JUR7 whole entry, looked up): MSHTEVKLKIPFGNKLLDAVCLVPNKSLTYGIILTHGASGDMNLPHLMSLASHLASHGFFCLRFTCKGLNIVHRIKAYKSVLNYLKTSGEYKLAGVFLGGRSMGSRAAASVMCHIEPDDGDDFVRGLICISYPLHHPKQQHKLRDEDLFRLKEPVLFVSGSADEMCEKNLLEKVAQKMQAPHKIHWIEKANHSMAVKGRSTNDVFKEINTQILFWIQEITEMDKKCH
UniProt Q13428, sequence (Q13428 whole entry, looked up): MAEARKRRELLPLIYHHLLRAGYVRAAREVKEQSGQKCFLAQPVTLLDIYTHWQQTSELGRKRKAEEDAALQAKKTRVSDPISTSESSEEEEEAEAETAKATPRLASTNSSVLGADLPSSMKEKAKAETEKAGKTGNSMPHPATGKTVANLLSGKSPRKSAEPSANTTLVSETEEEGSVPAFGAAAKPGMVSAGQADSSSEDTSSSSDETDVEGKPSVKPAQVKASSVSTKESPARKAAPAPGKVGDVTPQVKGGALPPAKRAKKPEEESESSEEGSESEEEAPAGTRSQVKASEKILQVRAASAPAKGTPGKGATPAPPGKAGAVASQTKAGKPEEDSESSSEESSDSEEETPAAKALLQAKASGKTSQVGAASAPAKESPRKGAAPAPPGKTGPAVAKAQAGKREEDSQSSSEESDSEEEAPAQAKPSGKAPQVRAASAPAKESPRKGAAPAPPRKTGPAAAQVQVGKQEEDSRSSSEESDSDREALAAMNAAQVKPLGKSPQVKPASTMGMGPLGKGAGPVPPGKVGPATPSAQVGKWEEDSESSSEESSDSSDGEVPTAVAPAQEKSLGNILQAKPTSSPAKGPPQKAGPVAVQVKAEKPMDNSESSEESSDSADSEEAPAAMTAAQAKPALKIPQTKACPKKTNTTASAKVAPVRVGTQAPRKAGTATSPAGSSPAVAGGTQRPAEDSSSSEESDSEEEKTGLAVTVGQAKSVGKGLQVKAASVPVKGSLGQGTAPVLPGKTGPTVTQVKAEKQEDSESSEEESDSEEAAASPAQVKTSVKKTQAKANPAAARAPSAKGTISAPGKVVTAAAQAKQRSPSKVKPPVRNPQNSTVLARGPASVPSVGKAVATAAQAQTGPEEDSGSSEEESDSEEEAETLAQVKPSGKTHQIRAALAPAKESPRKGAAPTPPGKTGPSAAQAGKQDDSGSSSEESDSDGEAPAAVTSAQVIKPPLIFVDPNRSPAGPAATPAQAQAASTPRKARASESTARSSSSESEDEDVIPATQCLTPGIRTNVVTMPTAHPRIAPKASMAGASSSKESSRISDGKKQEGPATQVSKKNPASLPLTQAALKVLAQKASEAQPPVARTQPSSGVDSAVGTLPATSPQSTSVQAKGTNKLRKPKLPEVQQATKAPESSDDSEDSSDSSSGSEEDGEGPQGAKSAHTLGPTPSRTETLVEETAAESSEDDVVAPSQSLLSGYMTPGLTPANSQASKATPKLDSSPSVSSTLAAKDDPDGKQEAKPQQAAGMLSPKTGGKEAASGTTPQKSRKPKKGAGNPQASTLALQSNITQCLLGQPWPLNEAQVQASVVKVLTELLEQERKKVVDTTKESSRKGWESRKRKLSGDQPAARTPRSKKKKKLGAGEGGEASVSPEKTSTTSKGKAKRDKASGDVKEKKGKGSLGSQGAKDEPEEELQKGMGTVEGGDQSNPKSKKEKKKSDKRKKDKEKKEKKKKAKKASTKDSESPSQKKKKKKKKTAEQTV
UniProt Q9NXE4, sequence (Q9NXE4 whole entry, looked up): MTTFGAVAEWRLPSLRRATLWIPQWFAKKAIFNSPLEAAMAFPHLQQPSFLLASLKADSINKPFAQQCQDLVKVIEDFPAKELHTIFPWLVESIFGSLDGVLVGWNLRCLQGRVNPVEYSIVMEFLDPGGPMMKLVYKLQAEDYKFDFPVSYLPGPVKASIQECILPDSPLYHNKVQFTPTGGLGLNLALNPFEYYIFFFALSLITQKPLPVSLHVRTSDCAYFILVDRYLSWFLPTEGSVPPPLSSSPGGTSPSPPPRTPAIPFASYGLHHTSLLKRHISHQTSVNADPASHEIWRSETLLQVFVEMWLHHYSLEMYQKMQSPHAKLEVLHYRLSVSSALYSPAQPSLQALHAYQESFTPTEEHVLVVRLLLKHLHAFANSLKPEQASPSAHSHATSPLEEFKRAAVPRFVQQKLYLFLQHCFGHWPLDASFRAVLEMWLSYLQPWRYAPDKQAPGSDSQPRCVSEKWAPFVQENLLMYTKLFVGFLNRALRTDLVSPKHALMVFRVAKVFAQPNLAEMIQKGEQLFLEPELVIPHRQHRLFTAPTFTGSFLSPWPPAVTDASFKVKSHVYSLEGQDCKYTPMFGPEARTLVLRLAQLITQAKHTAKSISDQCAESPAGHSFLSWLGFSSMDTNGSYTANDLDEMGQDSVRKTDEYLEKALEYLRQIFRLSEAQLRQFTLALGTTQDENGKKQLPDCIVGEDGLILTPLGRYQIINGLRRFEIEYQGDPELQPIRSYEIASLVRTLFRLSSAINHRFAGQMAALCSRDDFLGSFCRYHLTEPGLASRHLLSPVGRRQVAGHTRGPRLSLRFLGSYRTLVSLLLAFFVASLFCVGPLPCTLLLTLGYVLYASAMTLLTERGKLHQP
UniProt Q9NUW8, sequence (Q9NUW8 whole entry, looked up): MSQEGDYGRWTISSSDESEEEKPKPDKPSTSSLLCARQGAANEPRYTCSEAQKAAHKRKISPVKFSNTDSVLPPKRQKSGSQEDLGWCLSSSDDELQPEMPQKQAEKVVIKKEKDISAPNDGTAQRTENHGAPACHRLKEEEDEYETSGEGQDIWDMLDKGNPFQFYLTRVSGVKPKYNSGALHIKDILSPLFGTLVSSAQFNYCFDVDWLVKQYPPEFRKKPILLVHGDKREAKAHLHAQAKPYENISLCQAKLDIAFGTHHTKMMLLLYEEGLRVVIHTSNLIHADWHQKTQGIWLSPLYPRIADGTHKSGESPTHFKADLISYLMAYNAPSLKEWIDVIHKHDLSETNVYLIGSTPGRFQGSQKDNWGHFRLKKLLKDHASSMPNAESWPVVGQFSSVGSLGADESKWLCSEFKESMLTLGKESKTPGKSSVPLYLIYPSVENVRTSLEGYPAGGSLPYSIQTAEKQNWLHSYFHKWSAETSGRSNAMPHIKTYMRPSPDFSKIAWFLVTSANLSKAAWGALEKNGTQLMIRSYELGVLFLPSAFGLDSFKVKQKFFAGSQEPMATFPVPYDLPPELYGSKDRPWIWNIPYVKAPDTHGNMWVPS
UniProt Q9H4I9, sequence (Q9H4I9 whole entry, looked up): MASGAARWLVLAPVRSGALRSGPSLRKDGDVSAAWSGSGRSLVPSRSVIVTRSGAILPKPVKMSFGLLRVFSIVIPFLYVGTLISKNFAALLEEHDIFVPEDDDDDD
UniProt Q8N9U0, sequence (Q8N9U0 whole entry, looked up): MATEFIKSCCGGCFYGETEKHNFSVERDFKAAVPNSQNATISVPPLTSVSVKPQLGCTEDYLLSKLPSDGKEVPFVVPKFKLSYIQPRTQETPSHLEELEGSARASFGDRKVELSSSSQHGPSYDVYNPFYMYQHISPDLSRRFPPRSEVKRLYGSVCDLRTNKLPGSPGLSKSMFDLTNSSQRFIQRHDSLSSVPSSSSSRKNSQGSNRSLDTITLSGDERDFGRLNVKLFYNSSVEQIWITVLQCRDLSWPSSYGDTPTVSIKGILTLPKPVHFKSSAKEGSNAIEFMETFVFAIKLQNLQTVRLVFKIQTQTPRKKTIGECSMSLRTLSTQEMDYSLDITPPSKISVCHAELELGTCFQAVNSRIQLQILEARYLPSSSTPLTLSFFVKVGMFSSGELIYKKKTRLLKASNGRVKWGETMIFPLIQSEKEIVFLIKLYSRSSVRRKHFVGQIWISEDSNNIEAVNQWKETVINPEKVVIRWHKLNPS

Row | Target | log2 fold change [1] | log2 fold change [2] | log2 fold change (epoxomicin) | log2 fold change [3] | log2 fold change [4] | log2 fold change (rosiglitazone) | log2 fold change [5] | log2 fold change (saracatinib) | log2 fold change (sotrastaurin) | log2 fold change (alvocidib) | log2 fold change (Tubastatin A) | log2 fold change [6] | log2 fold change (defactinib) | log2 fold change (rucaparib) | log2 fold change [7] | log2 fold change (encorafenib) | log2 fold change [8] | log2 fold change (volasertib) | log2 fold change [9] | log2 fold change [10]
1 | SLC35B1 isoform 2 (UniProt P78383) | 0.123 | -0.017 | 0.066 | 0.001 | 0.075 | 0.044 | -0.111 | 0.036 | -0.03 | 0.031 | 0.037 | -0.003 | 0.026 | -0.051 | 0.011 | 0.132 | -0.127 |  |  | 
2 | SLC27A1 (UniProt Q6PCB7) |  | 0.022 | -0.021 | -0.008 | 0.008 | -0.01 | -0.072 | -0.007 | 0.013 | -0.203 | -0.252 | -0.011 | 0.064 |  | 0.146 |  | -0.183 | -0.639 (active) |  | 
3 | SP2 (UniProt Q02086) | -0.289 |  |  |  |  |  | 0.372 | 0.09 | 0.091 |  |  |  |  | 0.324 | -0.132 | -0.025 |  |  |  | 
4 | SLC39A1 (UniProt Q9NY26) |  |  |  | -0.09 |  |  |  |  |  | 0.072 |  | -0.129 |  |  |  |  |  |  | -0.014 | -0.051
5 | SLC35B4 (UniProt Q969S0) | -0.003 | -0.041 | 0.044 | 0.042 | -0.134 | 0.005 |  |  | 0.012 |  | 0.014 | 0.046 | 0.086 | 0.036 |  | -0.015 | -0.146 |  |  | 
6 | SYK (UniProt P43405) |  |  | 0.022 | -0.021 | -0.085 | -0.006 | -0.052 | -0.151 |  | -0.168 | 0.355 | -0.113 | 0.249 | 0.258 | 0.03 | 0.112 | -0.012 | 0.196 |  | 
7 | SMPD4 isoform 2 (UniProt Q9NXE4) |  |  |  |  | -0.044 | -0.047 | 0.056 | 0.028 |  | -0.07 | -0.054 |  | 0.094 |  | 0.02 |  | -0.19 | -0.234 | -0.236 | -0.441
8 | TCOF1 isoform 3 (UniProt Q13428) | 0.001 |  | -0.352 | 0.03 |  |  |  |  | 0.326 |  | 0.054 | -0.007 |  | -0.065 |  | -0.084 |  |  | 0.155 | -0.436
9 | TC2N (UniProt Q8N9U0) |  | 0.029 |  |  | -0.194 |  | 0.073 | -0.215 |  |  | 0.308 |  | -0.341 |  | -0.064 |  | -0.096 |  |  | 
10 | TEX30 (UniProt Q5JUR7) |  | -0.044 | 0.007 | -0.005 | 0.075 | 0.028 | 0.046 | -0.065 |  | -0.177 | 0.022 | 0.015 | -0.096 |  | -0.026 |  | 0.017 | -0.221 | 0.079 | -0.601 (active)
11 | SSBP4 (UniProt U3KPY3) |  |  |  |  | 0.049 |  |  |  |  |  |  |  | -0.189 |  |  |  | -0.121 |  |  | 
12 | SMDT1 (UniProt Q9H4I9) | 0.08 |  | -0.064 |  | 0.108 | -0.037 | 0.028 | 0.092 | -0.077 | -0.005 | 0.035 |  | 0.014 | 0.057 | -0.064 | 0.011 | 0.003 |  | -0.044 | 0.01
13 | SMARCB1 (UniProt Q12824) | -0.058 |  |  |  | -0.116 |  | 0.127 | -0.09 | -0.192 | -0.106 | 0.016 |  | -0.158 | 0.809 (active) | -0.009 | -0.247 | 0.144 |  | 0.053 | -0.222
14 | SPIRE1 (UniProt Q08AE8) | 0.125 | -0.181 | -0.238 | -0.069 | -0.056 | -0.002 |  |  |  | 0.153 | 0.141 | -0.166 | 0.047 | 0.035 |  | -0.105 | -0.074 |  | -0.116 | -0.026
15 | TDP1 (UniProt Q9NUW8) |  |  |  | -0.11 |  |  |  |  |  | -0.028 |  | -0.041 |  |  |  |  |  |  |  | 
16 | SLC46A1 (UniProt Q96NT5) | 0.156 |  |  | -0.072 | -0.041 |  |  |  |  | 0.193 | 0.067 | 0.085 | 0.034 | -0.081 |  | -0.051 | -0.011 |  | -0.072 | 0.087
17 | SLC44A2 isoform 2 (UniProt Q8IWA5) | 0.2 | 0 | 0.053 | 0.014 | -0.048 | -0.016 | -0.154 | 0.104 | 0.056 | -0.051 | -0.053 | -0.055 | -0.137 | -0.044 | 0.043 | -0.125 | 0.02 |  | -0.105 | 0.259
18 | TCOF1 isoform 6 (UniProt Q13428) | 0.04 | -0.132 |  | -0.039 | -0.219 | -0.173 |  |  | -0.094 | 0.104 | -0.103 | -0.149 | 0.027 | -0.022 |  | 0.162 | -0.053 |  |  | 
19 | TM7SF2 (UniProt O76062) |  | -0.022 |  | -0.111 | -0.435 |  | 0.031 | 0.069 | -0.142 | -0.048 |  | -0.043 | -0.006 |  | 0.018 |  | -0.096 | 0.907 (active) |  | 
20 | SNRK (UniProt Q9NRH2) | -0.157 |  |  |  |  |  | -0.011 | -0.092 | 0.003 |  |  |  |  | -0.099 | 0.011 | 0.002 |  | -0.085 |  | 
21 | STK38L (UniProt Q9Y2H1) | 0.071 | -0.011 | 0.071 | 0.031 | -0.045 | 0.024 | -0.029 | 0.103 | 0.035 | -0.087 | -0.067 | 0.002 | -0.048 | -0.052 | 0.024 | 0.004 | -0.073 |  | -0.015 | 0.016
